Measurements: PubChem BioAssay AID504408 (Broad Institute, 2011)
About 5,200 (1.7%) of roughly 300,000 compounds were called active.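 The calls were made as follows: active = mean replicate activation of at least 50% with a set share of replicates each reaching 50%; inconclusive = only one of those two conditions met; inactive = mean below 50% and too few replicates reaching it.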 Shown is part of a subset that was picked to be rich in actives.

experiment: HSF-1 activators, primary screen, NIH3T3-HGL cells, MG132 stress, luminescence, single point (AID 504408); conditions: NIH3T3-HGL HSF-1 luciferase reporter, MG132, 8 h; at 9 µM; active compounds read high; 100% = twice DMSO control signal;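 also: 0% = median of the neutral control wells and 100% = twice that signal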

activation, active:
Oc1c(C(c2ccccn2)N2CCOCC2)ccc2cccnc12 (configuration not stated) 73.3%
COC(=O)c1c(C)[nH]c(C(=O)/C=C/c2ccc(Cl)cc2)c1C 75.6%
CCCN(CCC)c1nc2c(C)cccn2c(=O)c1/C=C1/SC(=S)N(Cc2ccco2)C1=O 99%
CC(=O)c1ccc(NC(=O)c2ccc3c(Cl)c4c(nc3c2)CCCC4)cc1 105%
COc1ccc(Cl)cc1NC(=O)CN(C)C(=O)CCCc1c[nH]c2ccccc12 60.8%
Cc1ccc(-n2cc3ccc([N+](=O)[O-])cc3n2)cc1 59.2%
O=C(NNC(=S)Nc1ccc(Br)cc1Cl)c1ccco1 59%
Cc1noc(C)c1/C=N/Nc1ccc2ccccc2n1 59.1%
CCOC(=O)C1=C(c2ccc(OC)cc2)C(=O)c2ccccc2C1=O 82.9%
Cc1cc2nc(SCCN3CCOCC3)[nH]c2cc1C 53.2%
Cc1ccc(N/C=C/C(=O)c2ccccc2)cc1C 77.8%
Cc1ccc(-c2csc(NC3OC(=O)c4ccccc43)n2)cc1 (configuration not stated) 81.1%
Cc1cc(C(=O)N2CCN(c3ccccn3)CC2)c(C)o1 62.2%
O=C(Nc1ccccc1)Nc1nc2ccccc2s1 61.1%
COc1cccc(NC(=S)NC(=O)c2c(Cl)c(C)nn2C)c1 60.9%
Cc1ccc2c(=O)cc(C(=O)NCCc3ccc(S(N)(=O)=O)cc3)oc2c1C 62.8%
CNc1nc(Nc2ccc(C)c(Cl)c2)nc(N)c1[N+](=O)[O-] 76.4%
COc1ccc(F)cc1S(=O)(=O)Nc1ccc2c(c1)OCO2 53.7%

activation, inactive:
O=C(C(Cl)Cl)N1CCN(c2ccccn2)CC1 3.47%
CCOC(=O)C(C(=O)OCC)C(C#N)c1ccccc1 (configuration not stated) 14.7%
COc1cccc(N2CC(C(=O)NCc3n[nH]c(=O)c4ccccc34)CC2=O)c1 (configuration not stated) 8.81%
CCOc1ccc(C(C)=O)cc1COC(=O)CN1C(=O)NC2(CCCC2)C1=O -13.7%
O=C(Oc1ccc(-c2nnco2)cc1)c1ccc(F)c(S(=O)(=O)N2CCOCC2)c1 12.4%
Cc1c(C(=O)NCc2ccccc2)cnn1-c1ccccc1 2.05%
COc1ccc(C(CNC(=O)c2cccc(NS(=O)(=O)c3ccc(C)c(F)c3)c2)N2CCCC2)cc1 (configuration not stated) -2.57%
Cc1ccc(S(=O)(=O)NCCC(=O)OCC(=O)N(C)c2ccccc2)cc1 2.24%
O=S(=O)(Nc1cccc(-c2ccc(N3CCOCC3)nn2)c1)c1ccc(Cl)c(Cl)c1 5.14%
CCCCn1c(N)c(N(CCOC)C(=O)c2sc3ccccc3c2Cl)c(=O)[nH]c1=O 1.82%
COc1ccccc1-c1nnc(-c2ccc(F)cc2)o1 38.9%
Cc1ccc2nc(SCC(=O)Nc3cccc4ccccc34)nc(=O)n2c1 16.2%
COc1ccc(CCNc2cc(N3CCN(C(=O)c4ccccc4OC)CC3)ccc2[N+](=O)[O-])cc1OC 22.3%
CCOc1ccc(C(=O)Nc2cc(Cl)ccc2-n2cncn2)cc1OC -15.6%
COc1ccc(Cl)cc1NC(=O)CN(C)C(=O)c1cc2ccccc2cc1OC 21%
COc1ccc(OC)c(S(=O)(=O)N2CCCC(C(=O)N3CCC(C(N)=O)CC3)C2)c1 (configuration not stated) -0.348%
CN(C)c1ccnc(Oc2ccc(F)cc2)c1C#N 3.38%
C#CCOc1ccccc1/C=C1/C(=O)ON=C1C -2.14%
CCC1CCC/C1=N\NC(=O)c1ccc(Cl)cc1 (configuration not stated) 9.99%
Cc1cc(C)cc(NC(=O)COc2coc(CN3CCN(c4ccccc4)CC3)cc2=O)c1 1.43%
COCCn1c(SCC(=O)Nc2cc(Cl)ccc2OC)nc2c(c1=O)SC(C)C2 (configuration not stated) -0.138%
COc1ccc(NC(=O)CN(C)C(=O)c2cccc(S(=O)(=O)N3CCN(c4ccccc4)CC3)c2)cc1 14.8%
COC(=O)[C@]1(C)N[C@H](c2ccc(-c3ccc(Cl)c(Cl)c3)cc2)[C@@H]2C(=O)N(C)C(=O)[C@@H]21 23%
Cc1ccc(S(=O)(=O)N2CCN(C(=O)c3ccc(-n4cncn4)c([N+](=O)[O-])c3)CC2)cc1 -21.4%
COc1ccccc1C(=O)NC(=O)COC(=O)C1CC1 16%
CCn1c(SCC(=O)Nc2ccc3c(c2)OCCO3)nnc1C(C)C -3.33%
CS(=O)(=O)N(CC(=O)N1CCc2ccccc2C1)c1ccc(Br)cc1 -4.09%
O=C(CNC(=O)C12CC3CC(CC(C3)C1)C2)OCC(=O)N1CCCCC1 10.8%
CNC(=O)c1ccc(NC(=O)c2cccc(C(F)(F)F)c2)cc1 9.95%
COc1ccc(/C=C/C(=O)NC(=S)NN2CCCCC2c2cccnc2)cc1 (configuration not stated) 13.9%
CC(C)(C)c1ccc(C(=O)NCCn2c(N)c(C#N)c3nc4ccccc4nc32)cc1 27.2%
CS(=O)(=O)c1ccc(Cl)c(NC(=O)COC(=O)c2ncc(Cl)c(Cl)c2Cl)c1 2.63%
O=C1NC(c2cccc(Cl)c2)Nc2ccccc21 (configuration not stated) 19.4%
Cc1ccc(O)c(NC(=S)NC(=O)COc2ccc(Br)cc2)c1 12.4%
Cc1ccccc1NC(=O)c1ccccc1NS(=O)(=O)c1cccc2cccnc12 -9.95%
Cc1ccc(Nc2nc(-c3ccc(O)cc3O)cs2)nc1 -44.2%
Nc1nc(-c2ccccc2)cc(-c2ccccc2)n1 21.8%
Cc1ccc(NC(=O)C(C)OC(=O)Cc2c[nH]c3ccccc23)cc1S(=O)(=O)N1CCOCC1 (configuration not stated) 13%
O=C(COC(=O)c1cccc(Cl)c1)Nc1ccc2[nH]c(=O)[nH]c2c1 9.55%
COCCCn1c(SCC(=O)Nc2oc(C)c3c(C)n[nH]c(=O)c23)nc2sc3c(c2c1=O)CCC3 0.458%
COc1ccc(/C(C)=N/NC(=O)CCC(=O)Nc2ccc(Cl)cc2Cl)c(OC)c1 1.67%
CCCCn1c(N)c(N(CC(C)C)C(=O)CN(C)S(=O)(=O)c2ccc(F)cc2)c(=O)[nH]c1=O -2.61%
COc1cccc2sc(Nc3nc(C)c(C(C)=O)s3)nc12 -3.69%
Cc1ccc(C)c(OCCC(=O)Nc2cccc(S(=O)(=O)N3CCCC3)c2)c1 -4.4%
Cc1ccc2nc(N3CCN(C(=O)c4ccco4)CC3)sc2c1 12.9%
O=C(COC(=O)Cc1ccccc1F)NNC(=O)c1ccc(Cl)cc1 -9.93%
Cc1ccn2c(=O)nc(SCC(=O)NCc3ccc(F)cc3)nc2c1 16.8%
COc1ccc2oc(=O)c(C(=O)N3CCCC3)cc2c1 6.28%
CC(=O)N1CCN(C(=O)c2cc(-c3ccc(Cl)s3)nc3ccccc23)CC1 18.1%
Cc1cccc(NC(=S)Nc2ccc(Br)cc2)c1 46.2%
CC(OC(=O)c1ccc(-n2cnnn2)cc1)C(=O)NCc1ccccc1 (configuration not stated) -14%
COC(=O)c1sccc1NC(=O)c1ccc(Cl)cc1 12.5%
CC1C(=O)N2CCCc3cc(S(=O)(=O)NCc4ccc(F)cc4)cc1c32 (configuration not stated) 5.48%
O=C(CCCN=C1NS(=O)(=O)c2ccccc21)OCC(=O)c1ccc(F)c(F)c1 -1.2%
Cc1cccc([C@@H]2[C@@H]3C(=O)N(Cc4ccccc4)C(=O)[C@@H]3[C@]3(Cc4ccc(Cl)cc4)C(=O)N(c4cccc(Cl)c4)C(=O)N23)c1 13.8%
Cc1ccc(S(=O)(=O)CCC(=O)Nc2nnc(CC(C)C)s2)cc1 16.5%
O=C(N/N=C/c1cc(Br)c(O)c([N+](=O)[O-])c1)C(O)(c1ccccc1)c1ccccc1 3.81%
Cc1ccc(S(=O)(=O)N(C)C)cc1NC(=O)COC(=O)C1COc2ccccc2O1 (configuration not stated) -5.78%
Cc1cccc(Nc2nc3c(S(=O)(=O)c4ccccc4)nnn3c3ccccc23)c1C 8.48%
Cc1ccc(C(=O)Nc2nc3ccc(Cl)cc3s2)o1 44.3%
O=C(Nc1cc2c3c(c1)CC(=O)N3CCC2)c1ccccc1F -11.8%
O=C(Nc1cc(S(=O)(=O)N2CCOCC2)ccc1OCC(F)(F)F)c1ccc(N2CCCC2=O)cc1 -1.99%
COc1ccccc1NS(=O)(=O)c1ccc(C)c(C(=O)NCC(c2ccco2)N(C)C)c1 (configuration not stated) -1.37%
CC(=NCc1ccc2c(c1)OCO2)C1=C(O)c2ccccc2C1=O 33.7%
COc1ccc(OCC(=O)Nc2nnc(-c3ccco3)s2)cc1 3.21%
CCN(Cc1ccccc1)S(=O)(=O)c1cc2c3c(c1)CCN3C(=O)CC2 23.7%
CC(C)N(Cc1nnc(-c2ccc(Cl)cc2)o1)C(=O)C1=COCCO1 -12.7%
COc1ccc(C(=O)OCC(=O)Nc2ccc3[nH]c(=O)[nH]c3c2)c(OC)c1OC 29.4%
O=C(NCCc1ccco1)C(=O)NCCC1CCCCN1S(=O)(=O)c1ccccc1 (configuration not stated) 3.12%
COc1cccc(NC(=S)NCc2ccccn2)c1 15.3%
CCOC(=O)N1CCN(Cc2nc3cc(NC(C)=O)ccc3n2C)CC1 -12.5%
O=C(Nc1ccccc1)Nc1ccccc1C(=O)NCc1ccco1 25.4%
COCCCNC(=O)/C=C/c1ccc(OCc2c(F)cccc2Cl)cc1 0.816%
CCc1ccc(NC(=O)c2ccc(Cn3cc([N+](=O)[O-])cn3)cc2)cc1 -1.45%
